RE007 growth inh – less growth of the S. pombe RE007 Vpr strain | S. pombe RE007 Vpr strain, BacTiter-Glo ATP luminescence, 24 h | Potency, µM (top dose mostly 92.2 µM), hits mostly inhibitors | 360,000 tested, 0.21% active | AID 651644; active = well fitted falling curve with a large enough effect; inconclusive = small, poorly fitted or top-dose-only effect; inactive = no such curve, though single readings can be large or run the other way; also: nearly all actives have a fitted effect of over 50% in size
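Fission yeast RE007 carrying one integrated HIV-1 vpr copy, seeded at OD 0.01 in PMG+AL medium with 23 nL pinned compound. Grown 24 h at 30 degrees; viability read by BacTiter-Glo luminescence after 5 min.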
Sm TGR block – S. mansoni TGR enzyme inhibition. purified TGR, DTNB reduction, TNB absorbance 405 nm. Potency, µM (series often up to 114 µM), most hits filed as inhibitors. 360,000 tested, 3% active. Q962Y6; also: nearly all actives have a fitted effect of over 60% in size
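First, TGR (20 nM dispensed) and NADPH were mixed with compound. Second, a 15 min room-temperature incubation followed. Third, further NADPH and then DTNB were added to start the reaction. Finally, TNB absorbance was monitored kinetically.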
HCMV antiviral – inhibitors of human cytomegalovirus. HFF cells, HCMV-luciferase reporter, 72 h; active compounds read low. activity change, negative = inhibition, % at 57.5 µM. 410,000 tested, 4.5% active. AID 1259415; in the data active = activity change below about -60%; inconclusive = no clear call, values can overlap the other calls; inactive = above about -39%
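Two compound doses tested in HFFs infected with HCMV-luciferase, MOI 1 PFU/cell, 72 h at 37C. Lysate luminescence read with OneGlo; data normalized against buffer-only and 10uM Salinomycin inhibitor controls.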
FMDV antiviral – antivirals against foot and mouth disease virus | AID 1159524 | 410,000 tested, 1.2% active | FMDV antiviral cell-based qHTS | Potency, µM (top dose mostly 57.9 µM), actives largely listed as inhibitors; calls by dose curve; tested in HEK293T cells; also: read-out not given here; nearly all actives have a fitted effect of over 45% in size
Tb PYK inh – inhibitors of Trypanosoma brucei pyruvate kinase; AID 624173; Q57TT1; Potency, µM (series often up to 76.8 µM), usual class: inhibitors; 410,000 tested, 0.12% active; TbPYK enzyme, Kinase-Glo Plus ATP luminescence, 45 min; also: nearly all actives have a fitted effect of over 50% in size
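ADP (130 uM final) triggers the TbPYK reaction after compound addition; incubation is 45 min at room temperature. Kinase-Glo Plus is then added and luminescence imaged. Normalized data are fitted to concentration-effect curves.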
FBPA Giardia inh – inhibitors of Giardia lamblia fructose-1,6-bisphosphate aldolase; purified Giardia FBPA; Potency, µM (doses to about 59.6 µM), most hits filed as inhibitors; 290,000 tested, 0.71% active; AID 2451; also: nearly all actives have a fitted effect of over 55% in size
Target sequence (A8B2U2 whole entry, looked up): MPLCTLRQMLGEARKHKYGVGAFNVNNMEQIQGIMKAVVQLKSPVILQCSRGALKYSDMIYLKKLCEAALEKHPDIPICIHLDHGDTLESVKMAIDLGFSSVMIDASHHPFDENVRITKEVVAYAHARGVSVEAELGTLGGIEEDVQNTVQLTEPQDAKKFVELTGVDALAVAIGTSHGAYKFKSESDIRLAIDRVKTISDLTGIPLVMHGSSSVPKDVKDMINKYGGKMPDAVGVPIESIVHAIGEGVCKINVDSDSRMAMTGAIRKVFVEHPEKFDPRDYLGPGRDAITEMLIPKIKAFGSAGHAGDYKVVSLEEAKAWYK
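Giardia FBPA (40 nM reagent) was preincubated 10 min at RT with compound (up to 57.5 uM final), then substrate plus GAPDH/TPI/NAD/arsenate coupling system with diaphorase/resazurin was added; resorufin fluorescence (525/598 nm) was read after 20 min.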
Numbers stand for hits; [ ] = remark or other dose. Most compounds without a hit are left out; they make up all but 7.7% or so of the library. Unless noted, calls follow the shape of the dose curve; as a rule, active = well fitted curve in the direction sought with a large enough effect; inconclusive = small, poorly fitted or top-dose-only effect, or another doubt; inactive = no such curve, though single readings can be large; an effect the other way counts as inactive or inconclusive.

For CCCCNC(=O)c1c(C)oc2ncn(CC(C)C)c(=O)c12 the results were Sm TGR block inactive, HCMV antiviral inactive, FMDV antiviral inactive and Tb PYK inh inactive.
For CCN(CC)CCn1c(=N)n(CC(O)COc2ccccc2C)c2ccccc21 (stereo unspecified) the results were Sm TGR block inactive, HCMV antiviral -99, FMDV antiviral inactive and Tb PYK inh inactive.
Screening CN1CC(c2ccccn2)C2(SC(=S)N(Cc3ccccc3)C2=O)C12C(=O)Nc1ccccc12 (stereo unspecified) returned RE007 growth inh inactive, Sm TGR block inactive, HCMV antiviral inactive, FMDV antiviral inactive, Tb PYK inh inactive and FBPA Giardia inh inactive.
`COc1ccc(Sc2cccc3c2S(=O)(=O)N(C2CC2)C[C@@H](COCc2ccccc2)O3)cc1OC` gave HCMV antiviral inactive.
`COc1ccc(-c2nc3ccccc3s2)cc1NC(=O)c1cccc(F)c1` gave Sm TGR block inactive, HCMV antiviral inactive, FMDV antiviral inactive and Tb PYK inh inactive.
`O=[N+]([O-])c1ccc2c(c1)ncn2-c1ccccc1` gave RE007 growth inh inactive, Sm TGR block inactive, HCMV antiviral -70, FMDV antiviral inactive, Tb PYK inh inactive and FBPA Giardia inh inactive.
`COc1ccc(S(=O)(=O)n2nc(OC(=O)c3ccccc3)cc2N)cc1` gave RE007 growth inh inactive, Sm TGR block inactive, HCMV antiviral inactive, FMDV antiviral inactive, Tb PYK inh inactive and FBPA Giardia inh inactive.
COC(=O)C1CCCCN1Cc1ccc2c(c1)CN(C(=O)c1ccc(C)s1)CCO2 (stereo unspecified) was read as FMDV antiviral inactive.
c1ccc2c(c1)nc(Nc1ccc3c(c1)OCO3)c1nnnn12 was read as RE007 growth inh inactive, Sm TGR block inactive, HCMV antiviral -78, FMDV antiviral inactive, Tb PYK inh inactive and FBPA Giardia inh inactive.
`Cc1ccccc1-c1ccc(CN2CCc3nnc(C(NS(C)(=O)=O)C(C)C)n3CC2)cc1` (stereo unspecified) gave FMDV antiviral inactive.
Screening CCOC(=O)c1ccc(NC(=O)CC2SC(=NC)N(C)C2=O)cc1 (stereo unspecified) returned RE007 growth inh inactive, Sm TGR block inactive, HCMV antiviral inactive, FMDV antiviral inactive, Tb PYK inh inactive and FBPA Giardia inh inactive.
For COc1cc2cc(CN(CCc3cccc(C)c3)C(=S)NCCCN3CCOCC3)c(=O)[nH]c2cc1OC the results were RE007 growth inh inactive, Sm TGR block inactive, HCMV antiviral -82, FMDV antiviral inactive, Tb PYK inh inactive and FBPA Giardia inh inactive.
Screening O=C(Nc1cccc(C(=O)O)c1)/C(=C\C=C\c1ccccc1)NC(=O)c1ccccc1 returned RE007 growth inh inactive, HCMV antiviral -104, FMDV antiviral inactive, Tb PYK inh inactive and FBPA Giardia inh inactive.
CCC(C)Nc1ccc(NC(C)CC)cc1 (stereo unspecified) was read as RE007 growth inh inconclusive, Sm TGR block 31.6µM, FMDV antiviral inconclusive and Tb PYK inh inactive.
Screening O=C(COC(=O)/C=C/c1ccc(Br)o1)Nc1ccc2[nH]c(=O)[nH]c2c1 returned Sm TGR block inconclusive and HCMV antiviral inactive.
Screening COc1ccc(C(=O)c2ccc(N3CCN(C(=O)c4ccc(F)cc4)CC3)c(F)c2)cc1Br returned RE007 growth inh inactive, Sm TGR block inconclusive, HCMV antiviral -88.5, FMDV antiviral inconclusive, Tb PYK inh inactive and FBPA Giardia inh inactive.
`Cc1cccc(CC(=O)NCCc2csc(-c3ccc(C(F)(F)F)cc3)n2)c1` gave Sm TGR block inactive, HCMV antiviral inactive, FMDV antiviral inactive and Tb PYK inh inactive.
Screening CCCC(=O)NCc1nc2cccnc2n1Cc1ccc(F)cc1 returned Sm TGR block inactive, HCMV antiviral inactive, FMDV antiviral inactive and Tb PYK inh inactive.
Screening CCc1ccc(NC(=O)[C@H](C)NC(=O)C2CCN(C(=O)[C@@H](NC(=O)OC(C)(C)C)C(C)C)CC2)cc1 returned RE007 growth inh inactive, Sm TGR block inactive, HCMV antiviral -71, FMDV antiviral inactive, Tb PYK inh inactive and FBPA Giardia inh inactive.
For CN(Cc1ccccc1)C(=O)c1ccccc1NC(=O)c1ccco1 the results were RE007 growth inh inactive, Sm TGR block inactive, HCMV antiviral inactive, FMDV antiviral inactive, Tb PYK inh inactive and FBPA Giardia inh inactive.
Screening CCOC(=O)c1c(C)[nH]c(/C(C)=N/O)c1C returned RE007 growth inh inactive, Sm TGR block inactive, HCMV antiviral inactive, FMDV antiviral inactive, Tb PYK inh inactive and FBPA Giardia inh inactive.
Screening O=C1NC(=S)S/C1=C/c1ccc(N2CCOCC2)o1 returned RE007 growth inh inconclusive, Sm TGR block 3.5µM, FMDV antiviral inconclusive, Tb PYK inh inconclusive and FBPA Giardia inh inconclusive.
For CCOc1ccccc1C1C(C#N)=C(N)Oc2cc(C)n(C)c(=O)c21 (stereo unspecified) the results were RE007 growth inh inactive, Sm TGR block 40µM, HCMV antiviral inactive, FMDV antiviral inactive, Tb PYK inh inactive and FBPA Giardia inh inconclusive.
O=C(NCCc1ccccc1)C1COc2ccccc2O1 (stereo unspecified) was read as RE007 growth inh inactive, Sm TGR block inactive, HCMV antiviral inactive, FMDV antiviral inactive, Tb PYK inh inactive and FBPA Giardia inh inactive.
`O=C(NCc1ccc(Cl)cc1)c1ccc(CS(=O)Cc2cccc(Cl)c2)o1` (stereo unspecified) gave RE007 growth inh inactive, Sm TGR block inactive, HCMV antiviral inactive, FMDV antiviral inactive and Tb PYK inh inactive.
Screening O=C(CCCC(=O)N(c1ccc2c(c1)OCCO2)C(C(=O)NC1CCCCC1)c1ccc(F)cc1)Nc1ccccn1 (stereo unspecified) returned RE007 growth inh inactive, Sm TGR block inactive, HCMV antiviral -68, Tb PYK inh inactive and FBPA Giardia inh inactive.
O=C(N/N=C\C=C\c1ccc([N+](=O)[O-])o1)c1cccs1 was read as RE007 growth inh inactive, Sm TGR block 10µM, HCMV antiviral -64.8, FMDV antiviral inactive, Tb PYK inh inactive and FBPA Giardia inh inactive.
CCOc1ccccc1Oc1cn[nH]c1-c1ccc(O)cc1O was read as RE007 growth inh inactive, Sm TGR block inactive, HCMV antiviral -78, FMDV antiviral inconclusive, Tb PYK inh inactive and FBPA Giardia inh inactive.
For COc1ccc(-c2cc3ccc(O)c(CN4CCCC(C)C4)c3oc2=O)cc1OC (stereo unspecified) the results were Sm TGR block inactive, HCMV antiviral inactive, FMDV antiviral inactive and Tb PYK inh inactive.
For c1ccc(-c2cccc(-c3ccccc3)n2)cc1 the results were RE007 growth inh inactive, Sm TGR block inactive, HCMV antiviral -65, FMDV antiviral inactive, Tb PYK inh inactive and FBPA Giardia inh inactive.
Screening CC(C)(C)S(=O)N1C[C@@H]2CC(=O)C=C2[C@H]1CCO (stereo partly specified) returned HCMV antiviral inactive.
For Cc1ccc(NC(=O)C(c2ccc(Cl)cc2Cl)N2CCCC2)cc1 (stereo unspecified) the results were RE007 growth inh inactive, Sm TGR block inactive, HCMV antiviral -65, FMDV antiviral inactive, Tb PYK inh inactive and FBPA Giardia inh inactive.

Screening data (PubChem BioAssay)
